Compound activity deposited in PubChem by National Center for Advancing Translational Sciences (NCATS).
SW480 rereplic – A quantitative high throughput screen for small molecules that induce DNA re-replication in SW480 colon adenocarcinoma cells; 340,000 compounds, 1.8% hits; Potency, µM (titrated, usually from 46.1 µM), inactives show top-dose re-replication activation, most hits filed as activators; SW480 DNA re-replication, Hoechst DNA content imaging, 48 h; AID 624297, 2012; also: potency is read from the fitted curve at half-maximal effect; % of control where 0% means no effect; nearly all actives have a fitted effect of over 55% in size
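Cells (250 per well) received 23 nL compound or DMSO by pin tool and were kept 48 hr at 37 C, 5% CO2. Nuclei were then stained with Hoechst for 40 min and scanned for DNA content.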
IL1B secr inh – qHTS for Inhibitors of Inflammasome Signaling: IL-1-beta AlphaLISA Primary Screen | 360,000 compounds, 4.7% hits | activity change, % at 57.5 µM | AID 743279, 2014 | THP-1 LPS/ATP IL-1B secretion, AlphaLISA, 16 h; stronger effect = lower value; in the data active = activity change below about -50%; inconclusive = mostly about -30% to -49%; also: % is scaled to controls: 0 for no effect and ±100 for the full control effect
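Secreted IL-1B measured by AlphaLISA bead assay after 16 h compound exposure of THP-1 cells; compounds (final up to 57.5 uM) added 1 h before LPS (250 ng/mL) and ATP (1.25 mM) stimulation; lower signal means less secretion.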
KB-V1 MDR tox – qHTS assay for MDR1-selective chemotherapeutics: Primary screen using the drug-selected MDR subline cells KB-V1; KB-V1 MDR cells viability, CellTiter-Glo, 72 h; Potency, µM (highest dose often 46.1 µM), actives largely listed as cytotoxic; 400,000 compounds, 3.4% hits; AID 1347076, 2019; also: potency is read from the fitted curve at half-maximal effect; % is scaled to controls: 0 for no effect and ±100 for the full control effect; nearly all actives have a fitted effect of over 60% in size
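Luminescent ATP read-out (CellTiter-Glo, 10 min) measures survival of drug-selected KB-V1 MDR cells after 72 h, 37 degrees C compound exposure. Medium: phenol-red-free DMEM, 10% FBS. Values from fitted concentration-response curves.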
KB-3-1 cytotox – qHTS assay for MDR1-selective chemotherapeutics: Primary screen using the parental adenocarcinoma cell KB-3-1; KB-3-1 viability, CellTiter-Glo ATP luminescence, 72 h; Potency, µM (series often up to 46.1 µM), usual class: cytotoxic; 400,000 compounds, 1.4% hits; also: potency is read from the fitted curve at half-maximal effect; % is scaled to controls: 0 for no effect and ±100 for the full control effect; nearly all actives have a fitted effect of over 60% in size
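Cytotoxicity in the drug-sensitive parental line KB-3-1 was scored as loss of CellTiter-Glo luminescence following 72 h incubation with compound. Values come from curve fitting of normalized concentration-response data.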
MCF10A rerep – A quantitative high throughput screen for small molecules that induce DNA re-replication in MCF 10a normal breast cells; MCF 10A DNA re-replication, Hoechst nuclear intensity, 48 h; Potency, µM (highest dose often 46.1 µM), without a hit: top-dose activity, positive = re-replication, most hits filed as activators; 350,000 compounds, 2.9% hits; AID 624296, 2012; also: potency is read from the fitted curve at half-maximal effect; % of control where 0% means no effect; nearly all actives have a fitted effect of over 50% in size
Numbers without * were called inactive; i = inactive; ? = inconclusive; / = no result shown; [ ] = remark or other dose. Hits are enriched below; roughly 9.9% of the tested compounds scored in any of these assays. Unless noted, calls follow the shape of the dose curve; as a rule, active = well fitted curve in the direction sought with a large enough effect; inconclusive = small, poorly fitted or top-dose-only effect, or another doubt; inactive = no such curve, though single readings can be large; an effect the other way counts as inactive or inconclusive.

SMILES	SW480 rereplic	IL1B secr inh	KB-V1 MDR tox	KB-3-1 cytotox	MCF10A rerep
COC(=O)[C@@]12C[C@@H](CC(=O)NCC3CCCCC3)C(=O)N(Cc3cccc4ccccc34)C1=CCC(C)(C)C2	/	16	21µM*	?	/
O=C1OC(c2ccc(F)cc2)CC1CN1CCOCC1 (stereo not drawn)	/	-11	i	i	/
CN(C)CCNc1nc2sc3c(c2c(=O)n1-c1ccc(F)cc1)CCCCC3	3%	-54*	i	i	?
O=C(CNC(=O)C1COc2ccccc2O1)Nc1ccc(F)c(F)c1 (stereo not drawn)	-5%	26	i	i	1%
Cc1cc(C)c(S(=O)(=O)N2CCC(n3c(C(F)(F)F)nc4cccnc43)CC2)c(C)c1	/	/	i	i	/
O=C(Cn1c(C(=O)N2CCc3ccccc3C2)cc2sccc21)c1ccccc1	2%	?	?	i	-2%
CC(=O)Nc1c(S(=O)(=O)c2ccccc2)c2nc3ccccc3nc2n1Cc1ccccc1	-1%	-12	i	i	-3%
CCCN(CCC)S(=O)(=O)c1ccc(Cl)c([N+](=O)[O-])c1	6%	-103*	i	i	?
O=C(O)c1ccc(N/N=C/c2ccc(-c3ccccc3Cl)o2)cc1	16µM*	-24	i	i	?
O=C(c1sc2ccccc2c1Cl)N(Cc1ccccc1)C1CCS(=O)(=O)C1 (stereo not drawn)	1%	-7	21µM*	i	3%
CC1=C(C#N)C(c2cccnc2)C2=C(CC(c3ccc(Cl)cc3)CC2=O)N1 (stereo not drawn)	7.3µM*	?	i	i	3%
COC(=O)C1=CN(Cc2ccc(OC)cc2)C=C(C(=O)OC)C1c1ccsc1	23µM*	-28	?	i	?
COc1ccc(-c2cc(C(=O)Nc3cc(S(=O)(=O)N4CCOCC4)ccc3N3CCOCC3)c3ccccc3n2)cc1	-46%	-17	i	i	2.3µM*
COc1ccc(S(=O)(=O)N2CCC(NC(=O)C3CCCCC3)CC2)cc1	-5%	2	i	i	2%
O=C(NCCSCc1c(F)cccc1Cl)c1ccc(CN2CCOCC2)cc1	2%	26	16µM*	?	?
Cc1[nH]c(=O)sc1C(=O)NCc1ccc([N+](=O)[O-])cc1	/	21	i	i	/
CN(C)S(=O)(=O)c1ccc(-c2csc(N/N=C/c3ccc(O)cc3)n2)cc1	-80%	-103*	15µM*	21µM*	?
COc1ccc(OC)c([N+](=O)[O-])c1C(N)=O	-3%	12	i	i	0%
CN(C)CCCN(C(=O)c1ccc(S(=O)(=O)N2CCc3ccccc3C2)cc1)c1nc2ccc(F)cc2s1	?	-98*	?	?	4.6µM*
Cc1nc2ccccc2c(=O)n1/N=C/c1ccc(O)cc1O	-2%	75	i	i	-25%
COc1cccc(N/C(C)=C/C(=O)c2ccc(Br)cc2)c1	0%	-8	i	i	21µM*
N=c1n(Cc2ccccc2)c2ccccc2n1CC(O)COc1ccc(Cl)cc1Cl (stereo not drawn)	?	-103*	?	?	?
Cc1ccc(S(=O)(=O)/N=C(\N)Nc2nc(C)c3cc(C)ccc3n2)cc1	12%	-11	15µM*	i	19%
Cc1cc(=O)n(C)c(=O)n1CCCCCCOc1cccc([N+](=O)[O-])c1	-119%	-1	7.3µM*	?	-72%
COc1ccccc1CNc1nc2ccccc2c2nc(-c3cccnc3)nn12	/	/	i	i	/
SMILES	SW480 rereplic	IL1B secr inh	KB-V1 MDR tox	KB-3-1 cytotox	MCF10A rerep
O=C(NCCc1ccccc1)C(=O)c1c(-c2ccccc2)cc2ccccn12	-8%	-19	21µM*	i	-3%
CCOCCCn1c(=N)c(C(=O)NCC2CCCO2)cc2c(=O)n3cccc(C)c3nc21 (stereo not drawn)	/	/	i	i	/
CN(C)CCNc1nc2sc3c(c2c(=O)n1-c1ccccc1)CCCCC3	-1%	/	i	i	?
O=C(C1CCCN(S(=O)(=O)c2ccc(Br)cc2)C1)N1CCN(Cc2ccccc2)CC1 (stereo not drawn)	6%	-52*	i	?	15%
C[C@H]1CN([C@@H](C)CO)C(=O)CCCn2nncc2CO[C@@H]1CN(C)C(=O)c1ccc2ccn(C)c2c1	/	-22	?	i	/
Cc1c(NC(=O)c2cccc(NC(=O)COc3ccc(C#N)cc3)c2)c(=O)n(-c2ccccc2)n1C	?	-5	i	i	?
Cc1ccc2nc(C)c(Cl)c(=O)n2c1	-7%	-3	i	i	-1%
Cc1cccc(Nc2nnc(SC/C(O)=C(\C#N)c3nc4ccccc4[nH]3)s2)c1	25%	13	i	?	16µM*
NC(c1csc(Nc2ccc(C(=O)c3ccccc3)cc2)n1)c1ccccc1Cl (stereo not drawn)	/	-7	21µM*	?	/
Nc1nc(CSC(=S)N2CCOCC2)nc(Nc2ccc(F)cc2)n1	-37%	-11	16µM*	i	1%
C/C(=N\NC(=O)C1CCCN(S(=O)(=O)c2ccccc2)C1)c1ccccn1 (stereo not drawn)	5%	92	?	?	?
CC(C)=C(NC(=O)c1ccccc1Br)C(=O)NCCc1nc2ccccc2[nH]1	7%	17	i	i	1%
CCCCC[n+]1ccn(C2=C([O-])c3ccccc3C(=O)/C2=N\S(=O)(=O)c2ccccc2)c1	11µM*	20	i	?	19%
COc1ccc(NC(=O)COC(=O)c2ccc(-n3cnnn3)cc2)cc1Cl	-3%	-7	i	i	2%
COCCC(=O)N1CCC(Oc2ccc(C(=O)NC3Cc4ccccc4C3)cc2)CC1	2%	-4	4.1µM*	i	13%
CN1CCCCCC1=Nc1ccc([N+](=O)[O-])cc1	-5%	2	i	i	1%
COc1ccc(-c2cc(C(=O)OCC(=O)c3ccc(C)c([N+](=O)[O-])c3)c3ccccc3n2)cc1	11%	-55*	i	i	0%
CCOC(=O)c1c(C)n(-c2ccccc2)c2ccc(OC(=O)c3ccc(OCC)c(OCC)c3)cc12	/	/	?	i	/
Cc1ccc(N(CCC#N)C(=O)COC(=O)c2ccccn2)cc1	0%	21	i	i	-1%
CSc1ccccc1NC(=O)CN(C)C(=O)/C=C/c1ccccc1	-11%	-7	i	i	6%
COc1ccc(O)c(C(=O)CC(=O)c2ccc(F)cc2)c1	19%	-6	2.9µM*	?	0%
